Compounds with a hit are over-represented: about 2.5% of the library has one in this group of screens.
D2 PAM-1 = D2 dopamine receptor (human) potentiation; potentiation, % at 10 µM; AID 485347; HEK293 T-REx D2, calcium flux, EC20 dopamine potentiation; P14416; 0.34% of 340,000 active;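 active = potentiation over 3 SD above the plate norm, cut at about 30% in these data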
Target sequence (P14416 whole entry, looked up): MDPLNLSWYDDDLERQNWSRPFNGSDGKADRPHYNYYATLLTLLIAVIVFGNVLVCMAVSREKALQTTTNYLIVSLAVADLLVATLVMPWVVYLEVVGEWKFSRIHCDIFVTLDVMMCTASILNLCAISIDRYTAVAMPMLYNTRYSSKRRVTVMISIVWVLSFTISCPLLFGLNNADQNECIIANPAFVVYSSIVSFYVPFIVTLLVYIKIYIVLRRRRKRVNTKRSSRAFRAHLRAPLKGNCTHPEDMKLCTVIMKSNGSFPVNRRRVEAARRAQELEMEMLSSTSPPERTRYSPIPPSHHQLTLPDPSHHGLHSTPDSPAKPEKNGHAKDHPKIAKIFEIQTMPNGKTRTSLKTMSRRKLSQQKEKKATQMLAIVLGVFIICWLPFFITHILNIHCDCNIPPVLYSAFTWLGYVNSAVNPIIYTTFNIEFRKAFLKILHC
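Cells plated with tetracycline inducer and held overnight at 30 C; calcium dye loaded 30–90 min at room temperature; baseline taken, compound added and read 180 s; EC20 dopamine then added and read 180 s.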
D2 antagonist = antagonizes the human D2 dopamine receptor; P14416; 2% of 340,000 active; HEK293 TREx D2 cells, calcium flux, dopamine EC80; AID 485344; inhibition, % at 10 µM; in the data active = inhibition above about 30%; inactive = below that, where a call was filed
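Tetracycline-induced HEK293 T-REx cells expressing D2 force-coupled to calcium signalling were dye-loaded, exposed to compound for 180 s, then challenged with an EC80 of dopamine; calcium flux was followed kinetically for a further 180 s.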
Anesthetic bind = binds horse apoferritin like a general anesthetic; apoferritin/1-aminoanthracene competitive binding, fluorescence; P02791; AID 485281; Potency, µM (series often up to 77.5 µM), hits mostly inhibitors; 0.074% of 350,000 active; active = well fitted inhibition curve with a large enough effect; inconclusive = small, poorly fitted or top-dose-only effect; inactive = no such curve, though single readings can be large or run the other way; note: nearly all actives have a fitted effect of over 20% in size
Target sequence (P02791 2-175 limits assumed): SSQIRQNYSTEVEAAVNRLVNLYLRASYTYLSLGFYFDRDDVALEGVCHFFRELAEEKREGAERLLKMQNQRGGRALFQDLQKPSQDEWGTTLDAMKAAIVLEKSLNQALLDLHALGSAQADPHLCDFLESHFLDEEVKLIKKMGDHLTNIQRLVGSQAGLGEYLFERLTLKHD
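Steps: apoferritin (10 uM) was premixed with half-saturated 1-AMA in PBS, compounds were pin-transferred, plates stood 10 min at room temperature, fluorescence was read at 380/535 nm, and curves were fitted with a Hill equation.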
D2 ag-1 = D2 dopamine receptor (human) agonism; 0.53% of 340,000 active; activation, % at 2 µM; HEK293 T-REx D2 cells, calcium flux agonist mode; AID 485358; P14416;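 active = activation over 3 SD above normal in the single-dose calcium agonist read, cut at about 30% in these data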
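HEK293 Trex D2 cells, tetracycline-induced, o/n 30 C 5% CO2; no-wash Ca dye, RT 30–90 min; 10-cycle baseline, 23 nl cpd added, kinetic Ca read 180 s; agonist hits = positive Ca response.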
D2 PAM-2 = positive allosteric modulators of human D2 dopamine receptor. DiscoveRx D2 beta-arrestin cells, luminescence, 90 min; 100% = 57 uM dopamine signal. 0.23% of 360,000 active. P14416. potentiation, % (test concentration not listed). AID 624464; in the data active = potentiation above about 50%; inconclusive = mostly about 30% to 49%
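D2 cells co-treated with compound plus 50 nM dopamine (EC20) for 90 min at 37 deg C to detect potentiation. Beta-arrestin recruitment was read as enzyme-fragment luminescence after 1 h at ambient temperature. Full response was set by 57 uM dopamine.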
D2 ag-2 = activates the human D2 dopamine receptor; P14416; DiscoveRx PathHunter D2 beta-arrestin, luminescence, 90 min; 100% = 57 uM dopamine signal; activation, % (no concentration beside the values); 0.084% of 360,000 active; in the data active = activation above about 40%; inconclusive = between about 15% and that limit
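DiscoveRx PathHunter D2 beta-arrestin cells (2,100/well) attached overnight, then compound-stimulated 90 min at 37 C in HBSS/10 mM HEPES/0.1% Tween-20 buffer; beta-galactosidase complementation read by luminescence after 1 h at ambient temperature. Dopamine 57 uM final (EC100) as control.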
Of the large screens only hits and unclear results are named; the others gave an inactive call; ! = not confirmed by another sample.

Cc1nnc(N/N=C/c2cccc(OCc3ccc(Cl)c(Cl)c3)c2)n1N	Anesthetic bind inconclusive, D2 PAM-2 74.3
CC(/C=C/c1ccccc1)=N/NC(=O)C(O)c1ccccc1 (configuration not stated)	none
O=C(O)CCCC(=O)Nc1cccc([N+](=O)[O-])c1	D2 PAM-1 37.9
CC(C)[C@H](NC(=O)c1c(F)cccc1F)C(=O)OCC(=O)NC(=O)NC1CCCC1	none
Cc1ccc(Cc2nc3ccccc3nc2SCC(=O)N2CCCCC2C)cc1 (configuration not stated)	none (no result: D2 antagonist, D2 PAM-2, D2 ag-2)
CN(C)c1cccc2c(S(=O)(=O)Nc3ccccn3)cccc12	D2 PAM-2 54.4 (no result: D2 PAM-1)
COc1ccc(C2C(C(C)=O)=C(O)C(=O)N2c2ccc(Br)cc2)cc1 (configuration not stated)	none
COc1cc(/C=N/NC(=O)c2ccc(CN(C)S(=O)(=O)c3ccc(C)cc3)cc2)ccc1O	none
CCN1C(=O)c2ccccc2S(=O)(=O)c2ccc(C(=O)NCC(OC)OC)cc21	none
COC(=O)c1ccc(NC(=O)C2CC(=O)OC2c2ccccc2)cc1 (configuration not stated)	D2 antagonist 35
O=C(COc1ccc(Cl)cc1)Nc1c(-c2cccs2)nc2ccccn12	none
O=C(O)c1cccc(NC(=S)NC(=O)C(c2ccccc2)c2ccccc2)c1	none
COc1cccc(NC(=O)NC2CCN(Cc3nnnn3Cc3ccc(F)cc3)CC2)c1	none
O=C1CN(C(=O)COc2ccc(Cl)cc2Cl)c2ccccc2N1	D2 antagonist 30
COc1ccccc1NC(=O)c1cccc(S(=O)(=O)N2CCN(Cc3ccccc3)CC2)c1	none (no result: Anesthetic bind)
CCc1nnc(NC(=O)CN2CCN(C3CCCCC3)CC2)s1	none
Cc1cc(C)cc(C(=O)NCC(=O)N2CCC3(CC2)NCCc2[nH]cnc23)c1	none
Nc1cc(=O)nc(SCC(=O)N2CCN(c3ccccc3)CC2)n1-c1ccccc1	none
O=C(COC(=O)c1ccco1)Nc1cc(S(=O)(=O)N2CCCCC2)ccc1Cl	none (no result: D2 PAM-1, D2 antagonist, Anesthetic bind, D2 ag-1)
CC(=O)c1ccc(N2CCN(CC(O)COC(c3ccccc3)c3ccccc3C)CC2)cc1 (configuration not stated)	none
c1ccc(-c2ccccc2OCCCN2CCCCCC2)cc1	D2 antagonist 56
O=C(NCC1CCCO1)c1nnc(Cc2ccc(F)cc2)o1 (configuration not stated)	D2 antagonist 39
CN(C)S(=O)(=O)c1ccc(NC(=O)CN2CCC(Cc3ccccc3)CC2)cc1	none
NC(=Nc1ccccc1)Nc1ccccc1	D2 antagonist 56, D2 ag-1 79
C[C@H]1CCC[C@]2(O[C@@H](CCO)C[C@H](O)[C@H]2O)O1	D2 antagonist 30.6
Cc1c(C(=O)NC2CCN(Cc3ccccc3)C2)oc2ccc(Br)cc12 (configuration not stated)	D2 antagonist 38
O=C(Nc1ccc(S(=O)(=O)N2CCCC2)cc1)c1ccc(CN2CCc3ccccc3C2)cc1	D2 antagonist 64
COc1cc(S(=O)(=O)N2CCC(c3nc4ccccc4s3)CC2)ccc1S(=O)(=O)N1CC(C)CC(C)C1 (configuration not stated)	D2 PAM-1 34
Oc1ccc(/C=N/n2c3ccccc3c3ccccc32)cc1	none
Cc1nn(-c2ccccc2)c2c1C1(C(=O)N(C(C)C)c3ccccc31)C(C#N)=C(N)O2 (configuration not stated)	Anesthetic bind inconclusive, D2 PAM-2 60
CC(C)(C)C(=O)NC(=S)NNC(=O)c1ccc(-c2ccccc2)cc1	D2 antagonist 64, D2 ag-1 90
COc1ccccc1-c1cc(C(=O)N2CCN(c3ccc(F)cc3)CC2)no1	none
COc1cccc(OCC(O)CN2CCN(c3ccc(Cl)cc3)CC2)c1 (configuration not stated)	none
CC(=O)N(C)c1ccc(OCC(O)Cn2c(C)nc3ccccc32)cc1 (configuration not stated)	D2 PAM-1 30.7
Cc1cc(C(=O)NCCCn2ccnc2)sc1-c1ccccc1	D2 antagonist 47
CN1CCN(S(=O)(=O)c2ccc(NC(=S)NC(=O)C3CCC3)cc2)CC1	none
CC(=O)N(c1ccc(Br)cc1)C1C=CS(=O)(=O)C1 (configuration not stated)	none
Nc1ccc2nc3c(=O)n(C4CCCCC4)c(=O)[nH]c3nc2c1	none (no result: D2 antagonist, D2 ag-1)
COc1ccc(C(C)(C)C)cc1NC(=O)COC(=O)CSCc1c(C)noc1C	D2 antagonist 36 (no result: Anesthetic bind)
Cc1nn(Cc2ccc([N+](=O)[O-])cc2)c(=O)n1-c1c(F)cccc1F	D2 antagonist 36.9
COc1ccc(-c2cc(C(=O)Nc3cc(Br)ccc3O)no2)cc1	D2 antagonist 35.6
O=C1c2ccccc2CCC12OC2c1ccc([N+](=O)[O-])cc1 (configuration not stated)	none (no result: D2 PAM-1, D2 antagonist, Anesthetic bind, D2 ag-1)
O=C1OC(CCl)CN1Cc1c(Cl)cccc1Cl (configuration not stated)	none (no result: D2 PAM-1, D2 antagonist, Anesthetic bind, D2 ag-1)
CC12CCC(=O)N1C(C(=O)Nc1nnc(SCc3ccc(F)cc3)s1)CS2 (configuration not stated)	Anesthetic bind 22µM
CCOC(=O)c1ccc(NC(=S)N(CCCN2CCCC(C)C2)Cc2cccs2)cc1 (configuration not stated)	D2 antagonist 39.6
O=[N+]([O-])c1ccc(S(=O)(=O)N2CCC3(CC2)OCCN3S(=O)(=O)c2cccs2)cc1	D2 PAM-2 72 (no result: Anesthetic bind)
CCOC(=O)C1=C(O)C(=O)N(c2ccc(S(N)(=O)=O)cc2)C1c1cccc([N+](=O)[O-])c1 (configuration not stated)	none
CCOc1ccc(CNc2ccc(N3CCCC3)cc2)cc1	none
COc1cccc(N2CCN(Cc3cccnc3)CC2)c1	none
CC1=CC2=NC(=O)/C(=C/c3coc4ccc(Cl)cc4c3=O)C(=N)N2O1	D2 ag-1 64.1
CCOc1ccccc1-c1nc(CN2CCCN(C(=O)c3ccco3)CC2)c(C)o1	D2 antagonist 32.8
Cc1ccc(CNC(=O)CCS(=O)(=O)c2ccc3c(c2)oc(=O)n3C)cc1	D2 antagonist 30
Cc1cc(C)n(C(=O)c2ccc([N+](=O)[O-])c(Cl)c2)n1	none
Nc1ccc2oc(-c3ccccc3Cl)cc(=O)c2c1O	D2 antagonist 50.3, Anesthetic bind inconclusive
C[C@H]1CN([C@@H](C)CO)S(=O)(=O)c2ccc(Br)cc2O[C@@H]1CN(C)Cc1ccccc1	none (no result: D2 PAM-1, D2 antagonist, Anesthetic bind, D2 ag-1, D2 PAM-2)
COC(=O)C1=C(C(=O)c2ccc(C)cc2)C(c2ccc(OC)c(OC)c2)n2nnnc2N1 (configuration not stated)	D2 antagonist 32.8

Assay outcomes (PubChem)
